{"source": "PubChem BioAssay AID488930", "about": "(Broad Institute, 2010)", "note": "Measured potencies and affinities stand elsewhere. Results filed as inconclusive are left out. The source made the active and inactive calls.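 Rule for the calls: active = compounds whose fitted half-maximal concentration is at most ten times their top tested dose; inconclusive = flat curve with 30 to 70% inhibition, or poor fit; inactive = the rest.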", "data": [{"experiment": "C. albicans growth inhibition with fluconazole, dose response, antifungal resistance reversal project, CaCi-2 strain, Alamar Blue, dry powder, set 2 (AID 488930)", "conditions": "C. albicans CaCi-2 (fluconazole-resistant clinical isolate) + fluconazole, 48 h; series mostly up to 6 µM", "values": [{"smiles": "O=C(Nc1ccc(Cl)cc1)N1CCN(c2ccnc3cc(Cl)ccc23)CC1", "outcome": "inactive"}, {"smiles": "Cc1cc(N2CCN(C(=O)c3ccc(Cl)cc3)CC2)c2ccccc2n1", "outcome": "inactive"}, {"smiles": "O=C(c1ccc(Cl)cc1)N1CCCN(c2ccnc3cc(Cl)ccc23)CC1", "outcome": "inactive"}, {"smiles": "O=C(c1ccccc1Cl)N1CCN(c2ccnc3cc(Cl)ccc23)CC1", "outcome": "inactive"}, {"smiles": "O=C(c1ccc(Cl)cc1)N1CCN(c2ccnc3ccccc23)CC1", "outcome": "inactive"}, {"smiles": "O=C(c1ccc(Cl)cc1)N1CCNCC1", "outcome": "inactive"}, {"smiles": "O=C(c1ccc(Cl)cc1)N1CCN(c2ncnc3ccccc23)CC1", "outcome": "inactive"}, {"smiles": "O=C(c1ccc(Cl)cc1)N1CCN(c2cccnc2)CC1", "outcome": "inactive"}, {"smiles": "COc1ccc2c(N3CCN(C(=O)c4ccc(Cl)cc4)CC3)ccnc2c1", "outcome": "inactive"}, {"smiles": "O=C(c1ccc(Cl)cc1)N1CCN(c2ccncc2)CC1", "outcome": "inactive"}, {"smiles": "COc1cccc2c(N3CCN(C(=O)c4ccc(Cl)cc4)CC3)cc(C)nc12", "outcome": "inactive"}, {"smiles": "Cc1cc(N2CCN(C(=O)c3ccc(Cl)cc3)CC2)c2ccc(F)cc2n1", "outcome": "inactive"}, {"smiles": "COCCC(=O)N1CCN(c2ccnc3cc(Cl)ccc23)CC1", "outcome": "inactive"}, {"smiles": "N#Cc1ccc(N2CCN(C(=O)c3ccc(Cl)cc3)CC2)nc1", "outcome": "inactive"}, {"smiles": "Clc1ccc2c(N3CCNCC3)ccnc2c1", "outcome": "inactive"}, {"smiles": "O=C(O)Cn1nc(-c2ccccc2)c2ccccc21", "outcome": "inactive"}, {"smiles": "CCCC(=O)N1CCN(c2ccnc3cc(Cl)ccc23)CC1", "outcome": "inactive"}, {"smiles": "O=C(c1ccc(Cl)cc1)N1CCN(c2ncnc3nc[nH]c23)CC1", "outcome": "inactive"}, {"smiles": "COc1ccnc(N2CCN(C(=O)c3ccc(Cl)cc3)CC2)c1", "outcome": "inactive"}]}]}
